According to PubChem BioAssay AID504332 (National Center for Advancing Translational Sciences (NCATS), 2011):
The whole screen tested about 350,000 compounds, of which about 31,000 (8.9%) were called active. Not shown: some 15% with an inconclusive outcome. The sample holds actives, similar compounds and a random draw of the others, so the mix is not that of the screen. Calls follow the shape of the dose curve; as a rule, active = well fitted inhibition curve with a large enough effect; inconclusive = small, poorly fitted or top-dose-only effect; inactive = no such curve, though single readings can be large or run the other way.

The molecules below were run against Histone-lysine N-methyltransferase EHMT2 (Homo sapiens) (UniProt Q96KQ7) (assay: qHTS Assay for Inhibitors of Histone Lysine Methyltransferase G9a). Settings: G9a H3K9 monomethylation, AlphaScreen, 2 h; series mostly up to 59 µM; activity, negative = inhibition: at the top concentration.
Sequence of Histone-lysine N-methyltransferase EHMT2 (Homo sapiens) (Q96KQ7 913-1193 limits assumed): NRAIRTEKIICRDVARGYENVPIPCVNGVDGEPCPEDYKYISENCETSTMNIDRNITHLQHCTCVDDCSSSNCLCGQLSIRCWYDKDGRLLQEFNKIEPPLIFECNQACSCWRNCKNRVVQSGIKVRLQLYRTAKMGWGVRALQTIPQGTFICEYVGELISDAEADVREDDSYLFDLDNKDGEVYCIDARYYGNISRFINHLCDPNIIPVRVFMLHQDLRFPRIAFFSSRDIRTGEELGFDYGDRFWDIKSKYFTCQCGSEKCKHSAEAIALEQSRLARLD
Outline: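 Quantitative HTS format: methyltransferase activity on a biotin-tagged H3K9 peptide is measured by AlphaScreen, using a rabbit anti-monomethyl-H3K9 antibody with streptavidin donor and anti-IgG acceptor beads. Final levels are 20 nM enzyme, 500 nM peptide, 20 uM SAM; 2 h RT.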
% is scaled to controls: 0 for no effect and ±100 for the full control effect; potency is read from the fitted curve at half-maximal effect.
Also: nearly all actives have a fitted effect of over 75% in size.

Compound | activity, negative = inhibition | Potency
O=C(Nc1ccc2c(c1)OCO2)C1CC(c2c(F)cccc2Cl)=NO1 (configuration not stated) |  | 44.7 µM (active)
CCOc1ccc(-c2nonc2NC(=O)c2oc3ccc(CC)cc3c2C)cc1 | 71.8% (inactive) | 
O=S(=O)(c1ccc2nc(N3CCN(c4cccc(Cl)c4)CC3)ccc2c1)N1CCCCC1 | 8.8% (inactive) | 
Cc1cccc(N2CCN(C(=O)c3ccc(Nc4nc5ccccc5n5nnnc45)cc3)CC2)c1C | 8.07% (inactive) | 
Cc1ccccc1S(=O)(=O)N1[C@@H](c2cccc(Cl)c2)C(C(=O)O)=CC[C@H]1c1ccc(Cl)cc1 | -5.32% [at 2.33 µM] (inactive) | 
Cc1cc([N+](=O)[O-])nn1Cc1ccc(F)cc1 | 8.26% [at 102 µM] (inactive) | 
COc1ccc(C(=O)CN2C(=O)NC3(CCc4ccccc43)C2=O)c(OC)c1 (configuration not stated) | 2.57% (inactive) | 
CCOC(=O)N1CCN(C(c2cccnc2)c2ccc3cccnc3c2O)CC1 (configuration not stated) |  | 0.316 µM (active)
COc1cccc(/C=N/Nc2ccc(Cl)nn2)c1 | -1.09% [at 102 µM] (inactive) | 
CC(C)(C)c1ccc(C(=O)Nc2ccc3c(c2)CCCN3C(=O)c2cccs2)cc1 | -0.495% (inactive) | 
O=[N+]([O-])c1ccccc1/C=C/CN1CCC(O)CC1 |  | 39.8 µM (active)
Cc1ccc(S(=O)(=O)N2CC(O)C[C@H]2C(=O)OCC(=O)Nc2ccc(N3CCOCC3)cc2)cc1C (some centres not stated) |  | 50.1 µM (active)
CCCn1c(NCc2ccccc2F)nc2ccccc21 | 12.8% (inactive) | 
O=C(NCCS(=O)(=O)c1ccc(Br)cc1)c1ccccc1Cl | 37.8% [at 102 µM] (inactive) | 
COc1ccccc1NS(=O)(=O)c1ccc(C(=O)N2CCN(c3ccccc3O)CC2)cc1 |  | 44.7 µM (active)
COc1ccc(NC(=O)CSc2nnc(C3CC3)n2C)cc1S(=O)(=O)N1CCCCC1 | -4.19% (inactive) | 
O=C(Nc1ccccc1)Nc1ccccc1C(=O)NCc1ccco1 | 0.665% [at 12.7 µM] (inactive) | 
O=C(/C=C/c1ccc(Cl)cc1Cl)NCc1ccco1 | 2.18% [at 0.501 µM] (inactive) | 
Cc1cccc(OCCCC(=O)Nc2sc3c(c2C(N)=O)CCC(C)C3)c1 (configuration not stated) | -6.2% (inactive) | 
CCOc1ccc(NC(=O)c2cc(S(=O)(=O)N3CCCC3)c[nH]2)cc1 | -25.3% (inactive) | 
CN(C)c1ccc(/C=C/C(=O)c2ccc(C(C)(C)C)cc2)cc1[N+](=O)[O-] |  | 12.6 µM (active)
Cc1ccc(S(=O)(=O)n2cccc2CO)cc1 | 0.915% [at 2.33 µM] (inactive) | 
CCOC(=O)C1CCN(C(=O)COc2cccc3ccccc23)CC1 | 9.04% [at 12.7 µM] (inactive) | 

Compound | activity, negative = inhibition | Potency
COc1cccc(OCCCN2CCCCCC2)c1 |  | 11.2 µM (active)
COc1ccc(Cl)cc1NC(=O)COc1ccc2c(c1)OCO2 | 6.56% [at 12.7 µM] (inactive) | 
COc1cccc(CNC(=O)C2CC(=O)N(C3CCCCCCC3)C2)c1 (configuration not stated) | 14.8% (inactive) | 
O=C(Cc1ccc(F)cc1)N/N=C/c1ccc2c(c1)OCO2 | 17.5% [at 102 µM] (inactive) | 
CCN(CC)S(=O)(=O)c1ccc(N2CCOCC2)c(NC(=O)c2ccc(=O)n(C)n2)c1 | -4.25% [at 12.7 µM] (inactive) | 
CCN(CC(=O)Nc1ccc(NC(C)=O)cc1)C(=O)CSC(=S)N1CCCC1 | -6.65% [at 12.7 µM] (inactive) | 
COc1ccc(-c2nc(S(=O)(=O)c3ccccc3)c(N3CCCCC3)o2)cc1 | -18.6% (inactive) | 
CCCCCCSc1ccc([C@@H]2[C@@H]3C(=O)N(CC)C(=O)[C@@H]3[C@]3(C(=O)OC)CCCCN23)cc1OC | 2.26% [at 2.33 µM] (inactive) | 
CNC(=O)CN1C(=O)c2cccnc2Sc2ccccc21 | 18.1% (inactive) | 
COc1ccc(Cl)cc1S(=O)(=O)N1CCN(CC(=O)C(C)(C)C)CC1 |  | 44.7 µM (active)
CCOC(=O)c1cc2c(=O)n3ccccc3nc2n(CCCOC)c1=NC(=O)C(C)(C)Oc1ccc(Cl)cc1 | -2.89% (inactive) | 
CCCCCOC(=O)c1ccc(N2C(=O)C3C4C=CC(C4)C3C2=O)cc1 (configuration not stated) | 11.8% [at 102 µM] (inactive) | 
COc1cccc(NC(=O)CN(C)C(=O)CSC(=S)N2CCCC2)c1 |  | 14.1 µM (active)
COc1ccc(CCNC(=S)N2CCN(S(=O)(=O)c3ccc(Cl)cc3)CC2)cc1 | 37.1% [at 102 µM] (inactive) | 
Cc1cccc(NC(=O)Cn2nc(-c3ccc(Cl)cc3)c3ccccc3c2=O)c1 | 27.7% (inactive) | 
COc1ccc(S(=O)(=O)N2CCCCCC2)cc1C(=O)N(C)Cc1cccc(OC)c1OC | -29.7% [at 102 µM] (inactive) | 
COc1cc(C(=O)Nn2c(CC(C)C)nc3ccccc3c2=O)cc(OC)c1OC | -3.64% [at 102 µM] (inactive) | 
O=C(CN1CCCCCC1)Nc1ccc(Cl)cc1F | -4.75% [at 102 µM] (inactive) | 
COc1cccc(CNCc2ccc3c(c2)OCO3)c1 |  | 22.4 µM (active)
COc1ccc(/C=N/Nc2ccccc2C(=O)O)cc1 |  | 79.4 µM (active)
CCOC(=O)c1oc2c(CN3CCN(CCO)CC3)c(O)c(CC)cc2c(=O)c1-c1nc2ccccc2s1 |  | 17.8 µM (active)
C=CCOc1cccc(CNn2cn[nH]c2=S)c1 | 24.4% [at 0.0925 µM] (inactive) | 
COc1ccc(F)cc1S(=O)(=O)NCC(c1ccc2c(c1)OCO2)N1CCN(C)CC1 (configuration not stated) |  | 50.1 µM (active)

Compound | activity, negative = inhibition | Potency
O=S(=O)(NCCCN1CCOCC1)c1ccc(F)c(Cl)c1 | 27% [at 12.7 µM] (inactive) | 
O=C(CSc1nc(=O)n(Cc2cccnc2)c2c1CCC2)Nc1ccc(F)cc1F | 11.7% (inactive) | 
CCc1nn(CC(=O)NCC(C)c2ccccc2)c(=O)c2cc3occc3n12 (configuration not stated) | 10.3% (inactive) | 
CCCC(=O)N(CCN1CCOCC1)c1nc2ccc(OCC)cc2s1 | 2.94% (inactive) | 
O=C(CSCc1ccccc1)Nc1ccccc1 | 2.25% [at 2.33 µM] (inactive) | 
COc1cccc(NS(=O)(=O)c2ccc(-c3coc(C)n3)cc2)c1 | 6.33% (inactive) | 
c1cnc(N2CCN(c3ccc4ccccc4n3)CC2)nc1 | 9.32% [at 102 µM] (inactive) | 
COc1cccc(NC(=O)C2CCN(c3cc(C)nc4c(-c5ccc(Cl)cc5)c(C)nn34)CC2)c1 | -38.5% (inactive) | 
CC(=O)c1sc(N2C(=O)c3oc4ccccc4c(=O)c3C2c2ccc(C)cc2)nc1C (configuration not stated) |  | 2 µM (active)
COc1ccc(NC(=O)C(c2ccccc2)N2Cc3ccccc3C2=O)cc1 (configuration not stated) | -5.93% (inactive) | 
Cc1nc2ccc(NC(=S)N3CCC(C)CC3)cc2nc1C |  | 44.7 µM (active)
COc1cc(OC)cc(-c2nnc(N(C)C(=O)c3ccncc3)s2)c1 | -3.36% [at 102 µM] (inactive) | 
CC(C)c1ccc(NC(=O)Cn2ncc3ccccc32)cc1 | 16.2% [at 102 µM] (inactive) | 
CC(C)OC(=O)c1ccc(COc2ccc3ccc(=O)oc3c2)o1 | 14.1% [at 102 µM] (inactive) | 
CC1(C)Cc2c(sc(NC(=O)C(=O)NCC3CCCO3)c2C(=O)O)CO1 (configuration not stated) | 21% [at 102 µM] (inactive) | 
CCC(C)N(C(=O)Cn1nc(C)c([N+](=O)[O-])c1C)C1CCS(=O)(=O)C1 (configuration not stated) | -29.5% [at 102 µM] (inactive) | 
O=C(CN1CCN(Cc2ccc(Cl)cc2)C1=O)NCc1ccc(F)cc1 | -4.97% (inactive) | 
CC1CCCN(S(=O)(=O)c2ccc3[nH]c(=O)cc(C(=O)NCCc4ccc(Cl)cc4)c3c2)C1 (configuration not stated) | -0.97% (inactive) | 
CC(=O)c1ccc(NC(=O)CSc2nc(-c3ccccc3F)nc3c2c(=O)n(C)c(=O)n3C)cc1 | 6.95% (inactive) | 
CC1CCCC(C)N1C(=O)COC(=O)COc1ccccc1C#N (configuration not stated) | 15.3% (inactive) | 
Cc1cccn2c(=O)c(C(=O)NC(C)c3ccccc3)cnc12 (configuration not stated) | 15.6% (inactive) | 
COc1ccc(C)cc1NC(=O)CSc1nnc2ccc(-c3ccccn3)nn12 | 2.04% [at 0.501 µM] (inactive) | 
COc1ccc(NC(=O)CCCC(=O)c2ccccc2)cc1 | 23.7% [at 102 µM] (inactive) | 

Compound | activity, negative = inhibition | Potency
CCOc1ccc(CNC(=O)CCc2c(C)nn(-c3ccc(N4CCCCC4)nn3)c2C)cc1 | -22.9% (inactive) | 
CSc1ccc(CCNC(=O)c2cnn(-c3ccccc3)c2-n2cccc2)cc1 | 3.56% (inactive) | 
O=C(COc1ccccc1F)Nc1ccc(C(=O)OCc2cc(=O)n3nc(C4CC4)sc3n2)cc1 | 7.25% (inactive) | 
COc1ccc(C)cc1NC(=O)CN(C)S(=O)(=O)c1ccc2c(c1)n(C)c(=O)c(=O)n2C | 42.7% [at 102 µM] (inactive) | 
COCCNS(=O)(=O)c1cc(-c2nn3c(C)nnc3c3ccccc23)ccc1C | -0.274% (inactive) | 
C[C@]1(C(=O)NCCc2c[nH]c3ccccc23)C=C[C@@H](Cc2ccccc2)N1C(=O)c1ccccc1 |  | 50.1 µM (active)
CC(NC(=O)c1ccc(S(=O)(=O)Nc2ccccc2)cc1)c1ccc(S(N)(=O)=O)cc1 (configuration not stated) | -4.66% (inactive) | 
COc1ccc(C(=O)/C=C/c2ccc(OC3CSC3)cc2)cc1 | -9.35% (inactive) | 
Cc1cc(O)c(C(=O)/C=C/c2c(F)c(F)c(F)c(F)c2F)c(=O)o1 | -25.4% [at 2.33 µM] (inactive) | 
COc1ccc(-c2csc(NC3OC(=O)c4ccccc43)n2)cc1 (configuration not stated) | 0.895% (inactive) | 
O=C(Nc1cc(-c2nc3ccccc3o2)ccc1Cl)c1cc([N+](=O)[O-])ccc1N1CCOCC1 | -4.37% (inactive) | 
Cc1ccc(OCC(=O)N2CCN(S(=O)(=O)c3ccc(Cl)s3)CC2)cc1C | 6.17% [at 2.33 µM] (inactive) | 
O=C(Nc1ccc2ccccc2c1)/C(=C\c1ccc2c(c1)OCO2)NC(=O)c1ccco1 | -19.2% (inactive) | 
COc1cc([N+](=O)[O-])cc([N+](=O)[O-])c1NC(=O)N1CCOCC1 |  | 50.1 µM (active)
COC(=O)C1=C(C)N=C2SC(C)C(=O)N2C1/C=C/c1ccccc1 (configuration not stated) | -10.8% [at 102 µM] (inactive) | 
N#Cc1cccc(NC(=O)C2CCCN(C(=O)c3ccc(Cl)cc3)C2)c1 (configuration not stated) | 10.9% [at 12.7 µM] (inactive) | 
O=C(CCC(=O)N1CC2CCCN2c2ccccc21)NCc1ccccc1Cl (configuration not stated) | -28.5% (inactive) | 
O=C(CNC(c1ccccc1)c1ccccc1)Nc1ccc(F)cc1 | 14% (inactive) | 
CC(=O)c1sc(NC(=O)CCN2C(=O)C3CC=CCC3C2=O)nc1-c1ccccc1 (configuration not stated) | -8.89% [at 2.33 µM] (inactive) | 
CCOc1ccc2[nH]c(=O)c(C(c3nnnn3CCOC)N3CCOCC3)cc2c1 (configuration not stated) | 8.47% [at 2.33 µM] (inactive) | 
O=C1C(=O)N(CCCN2CCOCC2)C(c2ccc([N+](=O)[O-])cc2)/C1=C(\O)c1ccc2c(c1)OCCO2 (configuration not stated) | -12.3% [at 0.0925 µM] (inactive) | 
CN1/C(=C\C(=O)c2oc3ccccc3c2N)C(C)(C)c2ccccc21 | -56.3% (inactive) | 
CC(C)c1ccc2oc(-c3cc(NC(=O)c4cccs4)ccc3Cl)nc2c1 | 15.9% (inactive) | 
